From PubChem BioAssay
Active and inactive are the calls of the source. Unless noted, no rule for the calls is given here.

What was measured:
[1] = compounds binding Alexa647 anti-His antibody – biochemical, small-molecule microarray, 635 nm fluorescence, artefact control for SMM control protein annotation, primary screen (AID 1128); settings: higher = more signal;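 also: score merges feature fluorescence with signal-to-noise for each printed compound spot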
[2] = system: Human papillomavirus type 1a E7 protein (residues 1-88); test: HPV1a E7 small-molecule binders, primary screen, biochemical, small-molecule microarray, residues 1-88, 635 nm (AID 1129); settings: small-molecule microarray binding, fluorescence 635 nm; higher = more signal
[3] = target: Focal adhesion kinase 1 (Homo sapiens) (UniProt Q05397); test: PTK2 protein binding on printed compound slides – biochemical, small-molecule microarray, 635/667 nm fluorescence, BSA, DTT, primary screen (AID 1130); settings: 635 nm fluorescence, higher = more signal;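 also: composite of spot emission at 667 nm and signal to noise over triplicate slides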
[4] = system: Fibrinogen (Alexa647-labelled); test: Alexa647-fibrinogen binding to printed small molecules – biochemical, small-molecule microarray, 635/667 nm fluorescence, artefact control for SMM control-protein annotation, profiling panel (AID 1131); settings: fibrinogen-A647 binding fluorescence, higher = more signal;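 also: z-score merges 667 nm fluorescence with per-spot signal-to-noise over triplicate slides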
[5] = target: Follistatin (Homo sapiens) (UniProt P19883); test: FST protein binding to printed compounds – biochemical, small-molecule microarray, 635/667 nm fluorescence, primary screen (AID 1132); settings: 635 nm fluorescence, higher = more signal
[6] = target: Fibroblast growth factor 2 (Homo sapiens) (UniProt P09038); test: basic fibroblast growth factor binding to printed compounds – biochemical, small-molecule microarray, 635/667 nm fluorescence, primary screen (AID 1133); settings: FGF2, fluorescence 635/667, higher = more signal
[7] = JC-1 mitochondrial potential readout, lung cancer cells – cell-based, A549, JC-1 fluorescence, basal, 24 h, 100 nL, profiling panel (AID 1138); settings: higher = more signal;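 also: A549 lung adenocarcinoma cells under basal conditions with no added stimulus; test concentration not given here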
Lefty1 = Lefty1 protein binding to printed compounds – biochemical, small-molecule microarray, 635/667 nm fluorescence, primary screen (AID 1139); settings: fluorescence 635/667, higher = more signal
[8] = system: wheat germ agglutinin (Triticum aestivum), Alexa647-labelled; test: Alexa647-WGA lectin binding to printed small molecules – biochemical, small-molecule microarray, 635/667 nm fluorescence, artefact control for SMM control-protein annotation, profiling panel (AID 1140); settings: WGA-A647 binding, 635 nm fluorescence, higher = more signal;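 also: score merges 667 nm feature emission with signal to noise over triplicate slides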
[9] = target: Luciferin 4-monooxygenase (Photinus pyralis) (UniProt P08659); test: inhibition of purified Photinus pyralis luciferase – biochemical, luminescence, purified enzyme, 2006 set, primary screen (AID 1141); settings: purified firefly luciferase, SteadyGlo luminescence, 30 min; higher = more signal, called active from +8 up or from −8 down;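 also: cell-free assay with purified firefly luciferase at 100 ng per well in PBS; test concentration not given here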
[10] = system: Wnt5a (protein binding on small-molecule microarray); test: small molecules binding Wnt5a protein – biophysical, small-molecule microarray, 635/667 nm fluorescence, primary screen (AID 1142); settings: 635 nm fluorescence, higher = more signal;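 also: fluorescence read at 667 nm with signal to noise per printed feature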
[11] = ATP-based viability of Huh7 replicon cells – cell-based, CellTiter-Glo luminescence, basal, 48 h, cytotoxicity control for HCV replication inhibitor project, primary screen (AID 1143); settings: higher = more signal, called active from +8 up or from −8 down;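 also: Huh7 hepatoma cells carrying a hepatitis C replication reporter with no stimulus; test concentration not given here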
[12] = Pseudomonas biofilm growth suppression – PAO1 strain, BacTiter-Glo luminescence, LB-PBS, primary screen (AID 1144); settings: P. aeruginosa PAO1 biofilm, 12 h, higher = more signal
[13] = basal CRE-LacZ reporter activity in PC12 – cell-based, unstimulated, primary screen (AID 1145); settings: no forskolin, luminescence, 4.5 h, higher = more signal, called active from +8 up or from −8 down
[14] = forskolin-driven CRE-LacZ activity in PC12 – cell-based, CRE-LacZ reporter, forskolin-stimulated, primary screen (AID 1146); settings: luminescence, 4.5 h, higher = more signal, called active from +8 up or from −8 down;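 also: PC12 cells with 6xCRE LacZ reporter stimulated by forskolin 10 µM; beta-galactosidase reporter signal reflecting CREB driven transcription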
[15] = target: Streptavidin (Streptomyces avidinii) (UniProt P22629); test: compounds binding control protein streptavidin – biophysical, small-molecule microarray, 635/667 nm fluorescence, artefact control for SMM compound annotation, primary screen (AID 1147); settings: higher = more signal;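 also: signal reflects streptavidin binding to arrayed compounds as a control protein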
[16] = probe aInhba binding on compound microarray – biochemical, small-molecule microarray, 635/667 nm fluorescence, primary screen (AID 1148); settings: higher = more signal;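 also: score merges 667nm spot fluorescence with signal-to-noise for antibody binding to printed compounds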
Torsin-1A (Homo sapiens) [17] = target: Torsin-1A (Homo sapiens) (UniProt O14656); test: TOR1A wild-type binding on microarray – cell lysate, small-molecule microarray, lysate, 635/667 nm, primary screen (AID 1149); settings: COS7 hTOR1A-WT lysate, 635 nm fluorescence, higher = more signal
Torsin-1A (Homo sapiens) [18] = target: Torsin-1A (Homo sapiens) (UniProt O14656); test: torsin A mutant lysate binding on microarrays – cell lysate, small-molecule microarray, COS7 lysate, 635/667 nm fluorescence, primary screen (AID 1150); settings: COS7 hTOR1A mutant lysate, 635 nm fluorescence, higher = more signal;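 also: score pools 667 nm emission and signal to noise measuring lysate protein binding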
[19] = system: Sonic hedgehog protein (Shh); test: Sonic hedgehog microarray binding compounds – biochemical, small-molecule microarray, 635/667 nm fluorescence, primary screen (AID 1151); settings: 635 nm fluorescence, higher = more signal;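 also: Shh protein binding to compounds spotted on small-molecule microarray slides; score combines spot fluorescence intensity with signal-to-noise across triplicate slides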

Chain of Luciferin 4-monooxygenase (Photinus pyralis) (P08659 whole entry, looked up): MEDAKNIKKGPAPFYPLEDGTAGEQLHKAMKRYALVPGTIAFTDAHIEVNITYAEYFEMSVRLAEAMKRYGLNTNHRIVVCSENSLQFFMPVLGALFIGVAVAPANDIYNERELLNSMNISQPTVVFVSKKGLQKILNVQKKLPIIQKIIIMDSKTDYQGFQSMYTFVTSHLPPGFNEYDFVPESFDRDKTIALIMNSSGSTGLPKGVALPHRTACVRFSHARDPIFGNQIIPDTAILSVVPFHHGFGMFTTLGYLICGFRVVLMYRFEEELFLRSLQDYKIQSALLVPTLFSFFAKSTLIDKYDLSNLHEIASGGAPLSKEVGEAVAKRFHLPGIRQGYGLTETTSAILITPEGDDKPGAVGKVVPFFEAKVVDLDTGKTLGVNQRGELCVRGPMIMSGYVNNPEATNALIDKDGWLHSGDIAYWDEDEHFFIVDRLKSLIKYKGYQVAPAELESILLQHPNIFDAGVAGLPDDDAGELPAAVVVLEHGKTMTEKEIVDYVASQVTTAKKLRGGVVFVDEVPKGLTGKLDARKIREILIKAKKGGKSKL
Chain of Streptavidin (Streptomyces avidinii) (P22629 whole entry, looked up): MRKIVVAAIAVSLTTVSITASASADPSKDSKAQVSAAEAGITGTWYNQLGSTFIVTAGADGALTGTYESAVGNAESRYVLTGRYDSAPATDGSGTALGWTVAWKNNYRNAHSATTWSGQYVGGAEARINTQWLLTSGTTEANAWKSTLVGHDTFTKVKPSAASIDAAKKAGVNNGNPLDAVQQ
Chain of Fibroblast growth factor 2 (Homo sapiens) (P09038 whole entry, looked up): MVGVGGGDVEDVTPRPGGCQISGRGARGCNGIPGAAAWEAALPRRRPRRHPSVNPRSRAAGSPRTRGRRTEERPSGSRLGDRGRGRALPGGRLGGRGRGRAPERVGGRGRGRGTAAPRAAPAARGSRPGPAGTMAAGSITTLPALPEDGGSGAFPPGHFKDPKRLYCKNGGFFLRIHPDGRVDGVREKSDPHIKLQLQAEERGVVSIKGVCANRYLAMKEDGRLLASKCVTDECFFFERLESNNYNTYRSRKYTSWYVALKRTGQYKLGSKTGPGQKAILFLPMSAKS
Chain of Follistatin (Homo sapiens) (P19883 whole entry, looked up): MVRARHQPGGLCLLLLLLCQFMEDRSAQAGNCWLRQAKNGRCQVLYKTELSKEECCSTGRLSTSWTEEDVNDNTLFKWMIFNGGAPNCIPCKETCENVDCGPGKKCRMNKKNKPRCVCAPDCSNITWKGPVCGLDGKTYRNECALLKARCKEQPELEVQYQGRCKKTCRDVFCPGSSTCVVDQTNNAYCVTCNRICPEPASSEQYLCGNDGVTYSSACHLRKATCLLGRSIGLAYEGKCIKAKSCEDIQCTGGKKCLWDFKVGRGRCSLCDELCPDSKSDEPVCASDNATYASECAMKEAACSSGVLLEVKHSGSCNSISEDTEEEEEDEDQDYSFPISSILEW
Chain of Focal adhesion kinase 1 (Homo sapiens) (Q05397 whole entry, looked up): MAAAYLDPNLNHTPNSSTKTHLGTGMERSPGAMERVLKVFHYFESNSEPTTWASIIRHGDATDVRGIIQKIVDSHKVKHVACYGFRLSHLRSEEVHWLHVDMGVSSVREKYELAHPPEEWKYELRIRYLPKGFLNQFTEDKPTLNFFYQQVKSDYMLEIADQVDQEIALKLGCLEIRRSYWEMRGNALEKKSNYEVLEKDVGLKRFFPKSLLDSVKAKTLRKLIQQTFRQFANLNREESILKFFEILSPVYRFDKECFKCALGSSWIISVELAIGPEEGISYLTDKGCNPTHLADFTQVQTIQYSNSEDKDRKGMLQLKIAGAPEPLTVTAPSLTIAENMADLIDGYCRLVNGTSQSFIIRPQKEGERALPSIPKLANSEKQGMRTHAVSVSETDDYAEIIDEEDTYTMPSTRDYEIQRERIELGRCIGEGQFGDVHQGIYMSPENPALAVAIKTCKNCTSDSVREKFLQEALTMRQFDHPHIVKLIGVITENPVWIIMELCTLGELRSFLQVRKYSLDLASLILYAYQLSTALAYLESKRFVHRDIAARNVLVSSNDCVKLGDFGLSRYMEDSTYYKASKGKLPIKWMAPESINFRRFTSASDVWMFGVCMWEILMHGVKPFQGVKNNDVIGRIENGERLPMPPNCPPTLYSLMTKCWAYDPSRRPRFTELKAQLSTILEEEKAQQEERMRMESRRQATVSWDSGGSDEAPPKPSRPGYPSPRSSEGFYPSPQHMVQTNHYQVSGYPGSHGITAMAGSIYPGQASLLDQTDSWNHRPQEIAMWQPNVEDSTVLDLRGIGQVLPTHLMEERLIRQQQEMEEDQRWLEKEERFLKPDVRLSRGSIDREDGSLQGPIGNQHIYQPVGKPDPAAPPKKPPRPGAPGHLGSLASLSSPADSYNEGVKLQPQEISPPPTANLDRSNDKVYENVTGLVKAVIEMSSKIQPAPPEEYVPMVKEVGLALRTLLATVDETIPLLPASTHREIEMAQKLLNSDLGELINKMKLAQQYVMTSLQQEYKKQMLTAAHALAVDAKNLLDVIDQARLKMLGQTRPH
Chain of Torsin-1A (Homo sapiens) (O14656 whole entry, looked up): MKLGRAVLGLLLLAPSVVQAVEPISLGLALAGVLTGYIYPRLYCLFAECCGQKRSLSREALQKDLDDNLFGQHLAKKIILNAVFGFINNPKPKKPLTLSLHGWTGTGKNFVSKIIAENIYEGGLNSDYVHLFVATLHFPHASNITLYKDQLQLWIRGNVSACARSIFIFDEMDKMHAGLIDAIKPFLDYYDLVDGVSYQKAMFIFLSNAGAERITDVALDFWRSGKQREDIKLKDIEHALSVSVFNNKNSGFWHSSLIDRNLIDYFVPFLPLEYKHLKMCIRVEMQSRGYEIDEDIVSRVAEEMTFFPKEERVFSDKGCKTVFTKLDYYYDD

SMILES | composite z-score [1] | composite z-score [2] | composite z-score [3] | composite z-score [4] | composite z-score [5] | composite z-score [6] | z-score [7] | composite z-score (Lefty1) | composite z-score [8] | z-score [9] | composite z-score [10] | z-score [11] | z-score [12] | z-score [13] | z-score [14] | composite z-score [15] | composite z-score [16] | composite z-score (Torsin-1A (Homo sapiens) [17]) | composite z-score (Torsin-1A (Homo sapiens) [18]) | composite z-score [19]
COC(=O)C[C@H]1O[C@]2(C(=O)N(C)c3ccccc32)[C@@H](C)[C@@H]1[Si](C)(C)F | 0.0783 | 0.608 | 0.26 | 0.209 | 1.18 | 2.03 | 0.435 | 1.33 | -0.0572 | -1.82 (inactive) | 0.56 | -1.18 (inactive) | -0.852 (inactive) | 1.03 (inactive) | -0.383 (inactive) | 0.454 | 0.0301 | 0.142 | 0.164 | 1.79
CC1CC/C=C\[C@H]2OC34C=CCN(C(C)(C)C)C(=O)[C@H]3N(CCO)C(=O)[C@@H]4C2C(=O)O1 (stereo not given in full) | -0.931 | -0.585 | -0.0131 | -0.671 | -0.352 | -0.845 | -0.315 | -0.991 | 0.119 | 0.864 (inactive) | -0.276 | -0.973 (inactive) | -0.0996 (inactive) | -0.753 (inactive) | -0.237 (inactive) | -1.59 | -0.171 | -2.34 | -2.49 | -0.0338
COCCOC(=O)N1C(=O)[C@@]2(c3cc(C#CCCO)ccc31)[C@H](C(=O)N1CCCCCCC1)[C@H]1C(=O)O[C@H](c3ccccc3)[C@H](c3ccccc3)N1[C@@H]2c1ccc(OCCO)cc1 | 1.19 | 1.2 | 0.959 | 0.769 | 1.4 | 1.51 | -0.821 | 1.6 | 1.35 | 0.242 (inactive) | 0.87 | -1.2 (inactive) | -0.589 (inactive) | -0.581 (inactive) | -0.571 (inactive) | 1.43 | 1.38 | 1.8 | 1.44 | 1.53
COc1cc(C(O)C2C=CC3C(=O)NC(=O)C3N2Nc2ccccn2)cc(OC)c1OC (stereo not given) | 1.26 | 0.852 | 0.184 | 0.764 | 0.169 | 0.158 | 0.623 | -0.188 | 0.0705 | -0.0958 (inactive) | 0.147 | 0.969 (inactive) | 0.0747 (inactive) | 0.0467 (inactive) | 0.329 (inactive) | 0.0266 | 0.0448 | 0.366 | 0.291 | 0.371
[N-]=[N+]=Nc1ccccc1[C@H]1OC(c2ccc(OCCCO)cc2)=N[C@@]1(CCS(=O)(=O)c1ccccc1)C(N)=O | 2.95 | 1.22 | 0.26 | 0.938 | 0.794 | 0.0263 | 0.118 | -0.142 | 1.21 | -6.6 (inactive) | 0.79 | -1.26 (inactive) | -0.563 (inactive) | 0.96 (inactive) | -1.12 (inactive) | 0.751 | 0.668 | 0.875 | 0.356 | 0.176
